Only some compounds are listed: those with a hit (about 10% of all), similar ones and a draw of the others.
CtBP-E1A inh: blocks the CtBP interaction with E1A; AlphaScreen GST-E1A/His-CtBP binding, 1536-well; active compounds read low; AID 651724; 0.49% of 340,000 active; activity change, % (no concentration beside the values); in the data active = activity change below about -65%; inconclusive = mostly about -30% to -63%; note: % is set by controls: 0 for no effect and ±100 for the full control effect
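Homogeneous bead-based format: GST-tagged E1A captured on glutathione donor beads, His-tagged CtBP on nickel acceptor beads; compounds precede bead addition by 2 h at 37 °C.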
BAZ2B inh: BAZ2B (human) inhibition | Q9UIF8 | AlphaScreen BAZ2B-H3K14Ac peptide displacement | Potency, µM (series often up to 114 µM), for inactives: at the highest dose activity change, negative = inhibition, actives largely listed as inhibitors | 4.4% of 360,000 active | AID 504333; note: potency is the fitted concentration of half-maximal effect; % is set by controls: 0 for no effect and ±100 for the full control effect; nearly all actives have a fitted effect of over 60% in size
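Compounds, titrated to a top concentration of 110 uM, were incubated 30 min at room temperature with preformed BAZ2B/acetyl-K14 H3 peptide complex (50 nM each). Proximity signal was measured by AlphaScreen after 20 min with beads.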
Six1-Eya2 inh: blocks human Six1 binding to Eya2 | Q15475+O00167 | AlphaScreen GST-Six1/His-Eya2 binding, biochemical; active compounds read low | activity change, % (test concentration not listed) | 0.56% of 360,000 active | AID 651725; in the data active = activity change below about -65%; inconclusive = mostly about -30% to -63%; note: % is set by controls: 0 for no effect and ±100 for the full control effect
Target sequence (O00167 whole entry, looked up): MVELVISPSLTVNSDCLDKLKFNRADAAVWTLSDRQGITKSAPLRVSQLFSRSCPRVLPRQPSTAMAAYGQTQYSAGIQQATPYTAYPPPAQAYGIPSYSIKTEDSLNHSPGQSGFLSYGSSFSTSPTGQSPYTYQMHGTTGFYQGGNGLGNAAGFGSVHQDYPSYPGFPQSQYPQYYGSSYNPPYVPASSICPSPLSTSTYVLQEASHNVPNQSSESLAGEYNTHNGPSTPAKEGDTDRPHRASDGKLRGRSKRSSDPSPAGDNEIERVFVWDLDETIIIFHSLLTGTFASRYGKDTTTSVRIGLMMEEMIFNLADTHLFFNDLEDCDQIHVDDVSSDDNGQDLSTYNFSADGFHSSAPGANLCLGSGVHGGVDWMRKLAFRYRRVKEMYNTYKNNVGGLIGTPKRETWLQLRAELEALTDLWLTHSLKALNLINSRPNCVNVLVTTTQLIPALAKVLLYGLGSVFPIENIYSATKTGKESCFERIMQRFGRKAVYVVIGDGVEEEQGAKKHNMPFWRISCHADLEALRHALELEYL
Target sequence (Q15475 whole entry, looked up): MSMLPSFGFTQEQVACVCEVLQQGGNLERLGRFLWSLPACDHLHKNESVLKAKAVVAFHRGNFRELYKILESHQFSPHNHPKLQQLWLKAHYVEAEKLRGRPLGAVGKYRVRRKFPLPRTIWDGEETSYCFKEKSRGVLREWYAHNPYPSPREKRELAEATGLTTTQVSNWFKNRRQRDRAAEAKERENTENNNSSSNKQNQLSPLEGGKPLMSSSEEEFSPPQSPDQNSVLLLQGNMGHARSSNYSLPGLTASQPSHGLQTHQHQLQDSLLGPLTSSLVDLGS
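GST-Six1 + His-Eya2 (5X stock: 250/500 nM); Tris pH 8.0, 300 mM NaCl, 0.05% BSA, 0.02% Tween 20; GSH donor/Ni acceptor beads; 1 h 37 °C dark; AlphaScreen readout.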
JMJD2A Tudor inh: blocks the human JMJD2A Tudor domain | AlphaScreen JMJD2A-Tudor / H3K4me3 peptide binding | Potency, µM (series often up to 114 µM), for inactives: at the top dose activity change, negative = inhibition, usual class: inhibitors | 4.4% of 390,000 active | O75164; note: potency is the fitted concentration of half-maximal effect; % is set by controls: 0 for no effect and ±100 for the full control effect; nearly all actives have a fitted effect of over 50% in size
HP1b chromo inh: inhibitors of HP1-beta chromodomain binding to methylated histone tails; Potency, µM (top dose mostly 114 µM), inactives show at the top dose activity change, negative = inhibition, hits mostly inhibitors; P83916; 0.56% of 390,000 active; AlphaScreen HP1-beta / biotin-H3K9me3 peptide binding; note: potency is the fitted concentration of half-maximal effect; nearly all actives have a fitted effect of over 70% in size
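HP1-beta protein (50 nM final) preincubated 30 min at room temperature with biotinylated H3(1-18)K9me3 peptide (50 nM) in PBS pH 7.4, 0.01% Tween-20, then compound added for 30 min. AlphaScreen streptavidin donor/nickel chelate acceptor beads (10 ug/mL final), 30 min dark, luminescence read.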
G9a inh: blocks human histone lysine methyltransferase G9a; Q96KQ7; G9a H3K9 monomethylation, AlphaScreen, 2 h; Potency, µM (doses to about 102 µM), inactives show top-dose activity, negative = inhibition, usual class: inhibitors; 8.8% of 350,000 active; note: potency is the fitted concentration of half-maximal effect; % is set by controls: 0 for no effect and ±100 for the full control effect; nearly all actives have a fitted effect of over 75% in size
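G9a (20 nM) was preincubated 15 min with compound, then reacted 2 h at room temperature with 500 nM biotin-H3K9 peptide and 20 µM SAM. Monomethyl-H3K9 detected by AlphaScreen using anti-H3K9me1 antibody.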
An asterisk follows results filed as active; ? = inconclusive; . = no result shown; ! = not confirmed by another sample; [ ] = another dose, or the depositor's remark. Unless noted, calls come from the whole dose curve; as a rule, active = well fitted inhibition curve with a large enough effect; inconclusive = small, poorly fitted or top-dose-only effect; inactive = no such curve, though single readings can be large or run the other way.

SMILES	CtBP-E1A inh	BAZ2B inh	Six1-Eya2 inh	JMJD2A Tudor inh	HP1b chromo inh	G9a inh
O=C(CSc1ccc2nnc(-c3ccc(F)cc3)n2n1)NCC1CCCO1 (stereo not given)	-0.9	2.6%	4.0	-29.9%	12.6%	20µM*
CCCN[C@@H](C)C(=O)Nc1c(C)csc1C(=O)OC	.	.	.	.	.	10.6%[21.5 µM]
COC(=O)Cc1c(C)c2cc3c(c(C)c2oc1=O)OCN(CCc1ccc(OC)cc1)C3	.	-3.3%	.	-5.9%	43.2%	-2.7%[59 µM]
O=C1CC(c2ccc(Cl)c([N+](=O)[O-])c2)c2ccc3ccccc3c2N1 (stereo not given)	-11.1	-1.4%	-25.1	?	1.2%	-17.6%[59 µM]
CCCCCCCCCCCCCC(=O)N[C@@H](C)[C@H](O)c1ccccc1	.	.	.	.	.	28.1%[59 µM]
O=C(O)CSc1cc(C(=O)c2ccccc2O)cn2c(=O)c3c(-c4ccccc4)csc3nc12	.	.	-15.1	56.2µM*	-13.8%[57 µM]	?
Cn1cnc2c(=O)oc3ccc(S(=O)(=O)N4CCN(c5cccc(C(F)(F)F)c5)CC4)cc3c21	.	-9.2%	.	-14.8%	2.7%	-34.0%[59 µM]
CC1CC(C)(C)NC(=S)N1CCC(=O)NCCc1ccc(Cl)cc1 (stereo not given)	-7.4	-4.4%	-11.8	-15.3%	13.0%	50.1µM*
O=c1cc(-c2ccccc2)[nH]n1-c1nc2ccccc2[nH]1	-77.2*	28.2µM*	-81.0*	56.2µM*	19.6%	-52.8%
COc1cc(OC)cc(C(=O)NCC(=O)N2CCN(c3ccc(O)cc3)CC2)c1	-3.7	-7.9%	-5.9	22.4µM*	?	22.4µM*
CCOC(=O)c1ccc(NS(=O)(=O)c2ccc3c(c2)n(C)c(=O)n3C)cc1	.	79.4µM*!	-9.7	-0.7%	15.2%	37.5%[0.501 µM]
CC(=O)OCCNc1cc(Sc2nc3ccccc3[nH]2)c2nonc2c1[N+](=O)[O-]	-2.1	?	?	56.2µM*	?	3.98µM*
CCn1c2ccc(C)cc2c2nnc(NN)nc21	15.3	?	-28.6	?	20.8%	50.1µM*
N#CC1=C(C2CC2)CC(c2ccccc2)C(C#N)=C1N (stereo not given)	8.2	0.8%	-12.5	-8.5%	52.0%	50.1µM*
Cc1c(CNC(=O)c2c([N+](=O)[O-])cnn2C)cnn1C	3.3	-2.1%	4.1	-17.2%	29.7%	7.3%
CCOc1ccc(NC(=O)c2cc(F)c(F)cc2Cl)cc1OCC	-97.1*	-3.3%	-5.9	-4.5%	42.1%	2.8%
O=C(COC(=O)c1cnc(Cl)c(Cl)c1)Nc1ccc(S(=O)(=O)N2CCCC2)cc1	?	-0.2%	-77.1*	-14.9%	3.8%	-5.6%
CCOC(=O)C1CCN(C(=O)C2CC(=O)N(c3ccc4c(c3)OCCO4)C2)CC1 (stereo not given)	6.3	-4.1%	0.9	3.4%	39.5%	.
COCC(C)NC(C(=O)Nc1cccc(C(C)=O)c1)c1ccccc1 (stereo not given)	5.6	-2.5%	-4.8	-6.2%	32.1%	15.6%
COc1ccccc1NC(=O)c1cc2cc3ccc(OC)c(Cl)c3nc2s1	.	79.4µM*	.	56.2µM*	5.4%[57 µM]	28.2µM*
CCc1nnc(SCc2ccc(OC)cc2)c2cc3sc(C)cc3n12	.	-12.3%	.	-8.8%	41.2%	-18.8%[59 µM]
CC(=O)C(=Cc1ccc(C(=O)O)cc1)C(C)=O	8.4	?	-9.2	-2.8%	51.3%	56.2µM*
Cc1nn2c3c(cnc2c1-c1ccc(F)cc1)C(=O)CC(c1ccccc1)C3 (stereo not given)	.	-10.6%	.	5.2%	46.2%	20.7%[59 µM]
CCOc1ccc(CCNC(=O)c2ccc3c(=O)[nH]c4c(C(=O)NC(C)C)sc(=S)n4c3c2)cc1	.	?	-8.8	8.6%	19.9%	44.7µM*
Cc1ccc2c(c1)c1c(n2CC(O)CN2CCOCC2)CCCC1 (stereo not given)	.	-35.0%	.	.	.	?
SMILES	CtBP-E1A inh	BAZ2B inh	Six1-Eya2 inh	JMJD2A Tudor inh	HP1b chromo inh	G9a inh
CN(C)c1ccc(/C=N/NC(=S)NCc2ccccc2)cc1	?	?	?	12.6µM*	50.1µM*	?
c1ccc(C(Nc2cccnc2)c2ccccc2)cc1	3.5	.	-2.7	-2.8%	40.6%	.
Oc1ccc(N2CCN(C(=S)NCCc3ccccc3)CC2)cc1	-11.9	?	-9.8	?	?	7.08µM*
Cc1ccc(N2/C(=N/c3nc(C)cc(C)n3)NC(=O)CC2C(=O)O)cc1 (stereo not given)	3.5	10.8%	-0.3	1.2%	16.6%	-8.7%
COC(=O)c1ccc(N/N=C/c2cc([N+](=O)[O-])cc(OC)c2O)cc1	4.3	-16.0%	-2.9	-18.2%	29.0%	?
Cc1n[nH]c(=S)n(NC(=O)CC(=O)Nn2c(=S)[nH]nc(C)c2=O)c1=O	24.0	39.8µM*	-87.3*	79.4µM*	42.0%	-0.2%
Cc1cc(OCCN2CCC(Cc3ccccc3)CC2)ccc1[N+](=O)[O-]	-23.0	?	?	?	?	39.8µM*
C/C(=N\NC(=O)c1ccc(N(C)C)cc1)c1cccnc1	-0.7	?	-3.2	-17.9%	38.6%	25.1µM*
Cc1ccc(N2C(=O)c3[nH]nc(-c4ccc(Cl)cc4)c3C2c2ccc(F)cc2)cc1 (stereo not given)	.	.	.	-31.0%	21.3%	-1.3%[59 µM]
COc1ccc(/C(N)=N/OC(=O)C2CCC(=O)N2S(=O)(=O)c2ccc(C)cc2)cc1 (stereo not given)	-1.8	7.8%	10.8	-9.7%	9.2%	-6.4%[59 µM]
COc1cc(OC)c(C2CC(=O)N3CN(c4ccccc4C)CSC3=C2C#N)cc1OC (stereo not given)	.	56.2µM*	.	.	.	?
CCN(C(=O)COC(=O)CSc1ccccc1)c1c(N)n(Cc2ccccc2)c(=O)[nH]c1=O	21.3	-0.5%	2.8	-7.4%	25.8%	?
CCOc1ccccc1NC(=O)c1cc2c(=O)[nH]c3ccccc3c2s1	.	.	.	-6.7%	28.6%	-6.2%[59 µM]
Cc1ccc(CN2CCN(/N=C/c3ccc(C(=O)O)cc3)CC2)c(C)c1	-0.4	?	-4.0	-11.1%	8.0%	?
CCOC(=O)/C(C(=O)Nc1ccccc1Cl)=C1/NC(C)(C)Cc2ccccc21	19.3	-34.2%	-3.0	-18.4%	-0.8%	?
O=C(CC(NCc1ccccn1)C(=O)O)Nc1ccccc1Cl (stereo not given)	-88.7*	2.82µM*	-90.8*	20µM*	59.0%	7.1%
COc1ccc(CCC(=O)NNC(=S)Nc2cccc(C(C)=O)c2)cc1	1.2	-2.4%	9.4	-18.2%	-4.4%	39.8µM*
